NadD block = inhibitors of S. aureus NadD, primary screen, biochemical, colorimetric, uHTS. Nicotinate-nucleotide adenylyltransferase NadD (Staphylococcus aureus N315). purified NadD enzyme, colorimetric absorbance read-out. inhibition, % at 20 µM. hit rate 0.78% among 360,000; in the data active means inhibition above about 26%
H9c2 TAG inh = inhibitors of triacylglycerol accumulation, primary screen, cell-based, uHTS, fluorescence, H9c2 | H9c2 cells, Nile Red lipid (TAG) fluorescence; cells loaded with 200 µM oleic acid | inhibition, % at 12.5 µM | hit rate 0.66% among 230,000;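 active means pattern-corrected inhibition of lipid staining of at least 50% with the nuclear-stain viability signal not falling by more than 50%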;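 further: 0% = DMSO wells and 100% = triacsin C control wells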
APOBEC3A inh = APOBEC3A ssDNA deaminase inhibitors, primary screen, selectivity assay for APOBEC3G inhibitor project, biochemical, FAM/TAMRA oligo cleavage fluorescence; recombinant A3A, FAM/TAMRA ssDNA deamination fluorescence; inhibition, % at 20 µM; hit rate 0.41% among 330,000; AID 493011, 2011;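 active means at least 40% inhibition at 20 µM here, with at most 30% in a related deaminase screen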;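 further: plate controls were A3A with DMSO for no effect and wells lacking A3A enzyme for full effect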
Target sequence (P31941 whole entry, looked up): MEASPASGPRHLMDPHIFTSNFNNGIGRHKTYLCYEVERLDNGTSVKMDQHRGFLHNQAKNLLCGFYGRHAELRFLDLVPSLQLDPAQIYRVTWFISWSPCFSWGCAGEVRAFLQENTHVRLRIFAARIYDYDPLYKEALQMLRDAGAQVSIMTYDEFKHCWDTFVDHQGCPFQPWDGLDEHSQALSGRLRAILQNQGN
A3G deaminase = APOBEC3G DNA deaminase inhibitors, primary screen, biochemical, fluorescence, single-stranded DNA substrate, uHTS; AID 493012, 2011; DNA dC->dU-editing enzyme APOBEC-3G (Homo sapiens), Q9HC16; hit rate 0.28% among 330,000; recombinant A3G, ssDNA deamination FAM/TAMRA fluorescence; inhibition, % at 20 µM;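 active means inhibition of at least 40% at 20 µM, with no more than 30% in the related APOBEC3A deaminase screen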;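 further: plate controls were DMSO wells with A3G for no effect and wells lacking A3G enzyme for full effect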
H9c2 protect = cardioprotection against H2O2-induced cell death, primary screen, uHTS, H9c2 cells, ATPLite luminescence. H9c2 cardiomyocytes, H2O2 injury protection, 2 h. protection from H2O2 cell death, % at 20 µM. hit rate 0.63% among 360,000;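 active means compounds giving at least 50% protection of heart cells from peroxide-induced death in the single-dose screen, raw or plate-pattern-corrected value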;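 further: 0% = DMSO wells with peroxide and 100% = DMSO wells without peroxide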
PfGluPho inh = PfG6PD enzyme inhibitors, primary screen, biochemical, fluorescence intensity, uHTS; glucose-6-phosphate dehydrogenase-6-phosphogluconolactonase (Plasmodium falciparum 3D7); PfGluPho enzyme, NADPH resazurin-diaphorase fluorescence; inhibition, % at 20 µM; hit rate 0.78% among 350,000; AID 504690, 2011;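 active means inhibition reaching at least a set limit at 20 µM in the primary screen, cut at about 59% in these data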;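 further: 0% = DMSO wells with substrate and 100% = DMSO wells lacking glucose-6-phosphate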
NadD inh conf = inhibitors of S. aureus NadD, confirmation, biochemical, colorimetric, single concentration; shares compounds with NadD block; purified S. aureus NadD, colorimetric enzyme assay; inhibition, % at 20 µM; hit rate 13% among 2,000; AID 624309, 2012; in the data active means inhibition mostly above about 42%, no sharp cut-off; inactive means mostly below about 42%
An asterisk follows results filed as active; . = no result shown. Rows were chosen to be rich in hits. Some 2.9% of all compounds tested hit in one or more screens of this group.

SMILES	NadD block	H9c2 TAG inh	APOBEC3A inh	A3G deaminase	H9c2 protect	PfGluPho inh	NadD inh conf
Oc1ccc(Br)cc1-c1cc(-c2ccccc2)n[nH]1	-1.9	4.0	0.1	-0.9	-17.7	8.4	.
C/C(=N\Nc1ccc([N+](=O)[O-])cc1[N+](=O)[O-])c1cccnc1	-2.2	.	-1.7	-3.3	-1.3	-8.3	.
N=c1c(C(=O)NCc2ccco2)cc2c(=O)n3ccccc3nc2n1Cc1ccccc1	31.6*	-6.9	8.4	20.7	13.0	17.8	26.3
Cc1cccc(N=C2NN=C(c3c(C)[nH]c4ccccc34)CS2)c1	36.0*	.	-4.5	-5.8	-5.0	27.8	21.1
Cc1cc(Cl)ccc1OCC(=O)Nn1c(C)ccc1C	40.5*	5.3	-2.3	-2.6	-1.8	-22.9	3.5
CCc1ccc(C(=O)C(C)OC(=O)Cn2[nH]c(=O)c3ccccc3c2=O)cc1 (stereo unspecified)	-7.3	9.2	3.7	1.9	44.3	-11.2	.
O=C(N/N=C/C=C/c1ccccc1[N+](=O)[O-])c1ccncc1	5.2	3.4	-2.3	-4.6	8.0	-8.9	.
CCCCOC(=O)C1=C(C)Nc2ncnn2C1c1ccc(OC)c(OC)c1 (stereo unspecified)	0.3	.	-2.2	-12.8	-0.2	33.9	.
CCn1c2ccccc2c2cc(N=C3SC(CC(=O)Nc4ccccc4)C(=O)N3C)ccc21 (stereo unspecified)	30.7*	4.7	-0.7	-0.9	-8.3	0.5	19.1
COc1ccc(/C=C2/Sc3ccc(C(=O)NCCN4CCCCCC4)cc3NC2=O)cc1	55.6*	.	-1.3	-2.7	-14.8	6.8	-10.6
Cc1sc2nc(COC(=O)c3cccc(S(=O)(=O)N(C)c4ccccc4)c3)[nH]c(=O)c2c1C	37.5*	7.7	4.9	0.4	-1.9	0.0	3.6
C=CC[C@H](CC(=O)N(CCO)Cc1ccccc1)C(=O)N[C@H](COC(=O)[C@@H](CC=C)Cc1ccc(F)cc1)C(C)(C)C	-6.0	37.3	3.1	0.2	7.8	13.0	.
COCCn1c(-c2ccc(-c3ccc([N+](=O)[O-])cc3Br)o2)nc2c1c(=O)[nH]c(=O)n2CC(C)C	43.7*	20.2	22.5	12.6	14.6	28.2	5.8
Cc1nn(-c2ccc([N+](=O)[O-])cc2)c2c1C(c1cccc(Br)c1)N1C(=N2)C(=O)Nc2ccccc21 (stereo unspecified)	31.5*	.	-1.8	-6.0	55.7*	-32.2	12.7
NC(=O)C[C@H](N)c1cn([C@@H](CC(N)=O)C(=O)N2CCNCC2)nn1	-1.0	-39.5	2.5	17.0	1.0	8.9	.
O=C(COC(=O)C12CC3CC(CC(Cl)(C3)C1)C2)Nc1ccc2[nH]c(=O)[nH]c2c1	0.2	14.6	-3.5	-7.7	-4.1	3.8	.
Nc1nc(COc2ccccc2C=O)nc(Nc2ccccc2)n1	29.0*	15.0	-4.5	-10.3	7.3	-6.0	36.0*
CCCCNC(=O)NNC(=O)c1cc(C)on1	-6.1	8.4	1.5	-0.9	13.2	-3.6	.
O=C(Nc1ccc(Cl)cc1)c1nc[nH]c1C(=O)NCCN(CCNC(=O)c1[nH]cnc1C(=O)Nc1ccc(Cl)cc1)CCNC(=O)c1[nH]cnc1C(=O)Nc1ccc(Cl)cc1	56.6*	117.3	-1.6	-5.9	3.4	-2.0	2.9
COc1cccc(C=C(C#N)C(=O)c2ccccc2)c1	31.7*	.	.	.	5.1	.	17.6
O=C(C(Sc1ccccc1)c1ccccc1)N1CCOCC1 (stereo unspecified)	0.4	.	-4.2	-5.7	2.2	3.4	.
CC1CCCC(C)N1C(=O)COc1ccc(C(=O)N/N=C/c2ccc(C(=O)O)cc2)cc1 (stereo unspecified)	-6.4	-7.0	3.9	0.3	4.5	0.6	.
CC1CC(C)CN(S(=O)(=O)c2ccc3c(c2)oc(=O)n3CC(=O)NCCCOC(C)C)C1 (stereo unspecified)	-4.7	.	-4.1	-2.1	-1.3	-7.2	.

Screening data deposited in PubChem by Sanford-Burnham Center for Chemical Genomics.
